# Measured values from PubChem BioAssay (NCI).
# About 79,000 compounds went through this panel and 15% of them were active in at least one assay; those are over-represented in the sample as a whole. Calls of active or inactive are those of the source. Rule as the data show it: active = growth inhibition above about 70%; inactive = the rest.
# Assay: NCI Yeast Anticancer Drug Screen. Data for the mlh1 rad18 strain (AID 175)
# Details: S. cerevisiae mlh1 rad18 strain growth inhibition; at 5.0 µM (retest, dose inferred, filed as 0.5); active compounds read high
# Method in brief: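 In this whole-cell yeast screen, a strain with altered DNA damage repair is challenged with compound, and its growth is measured against matched vehicle-treated controls.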
row,SMILES,growth inhibition
1,Cc1[nH]nc(-c2cccnc2)c1N=NN1CCOCC1,-3% (inactive)
2,CC1CCC2(CC1)NC1=C(CC(C)CC1)C1=C2CC(C)CC1 (configuration not stated),32% (inactive)
3,CN(C)CC(CN1CCCC1)C(=O)c1ccccc1 (configuration not stated),15% (inactive)
4,COc1ccc(/C(Cl)=C(/c2ccc(O)cc2)c2ccc(OCCN(C)C)cc2)cc1,27% (inactive)
5,CCCCCC(Oc1ccc(Cl)cc1)C(=O)O (configuration not stated),-15% (inactive)
6,N#CSC#CCCC#CSC#N,47% (inactive)
7,COc1cc2c(c(C3C(=O)N(C)c4ccc(Br)cc43)c1OC)OCO2 (configuration not stated),4% (inactive)
8,c1ccc(-c2cc(CN3CCOCC3)c(-c3ccccc3)o2)cc1,-2% (inactive)
9,CC(=O)Nc1c([N+](=O)[O-])cc2c3c(cccc13)C=C2,31% (inactive)
10,CCOc1nc(N)nc(C)c1N=Nc1ccc(Br)cc1,17% (inactive)
11,C=CC1(NC(=O)c2ccccc2)CCC(C(C)(C)C)CC1 (configuration not stated),-7% (inactive)
12,Cc1cccc2ccc3cc(CC(=O)O)c4cccc(C)c4c3c12,36% (inactive)
13,CCCCSc1nc2c([nH]1)c(=S)n(C)c(=S)n2C,-7% (inactive)
14,COC(=O)c1ccccc1CC(Cc1ccc2c(c1)CCC2)C(=O)OC (configuration not stated),16% (inactive)
15,CCC(C)Sc1nc2c([nH]1)c(=S)n(C)c(=O)n2C (configuration not stated),1% (inactive)
16,O=S(=O)(c1ccc(NC(=S)NCc2ccncc2)cc1)N1CCCCC1,-27% (inactive)

row,SMILES,growth inhibition
1,CC12C(=O)OC(=O)C1C1c3ccccc3C2c2ccccc21 (configuration not stated),76% (active)
2,CCOC(=O)C(F)C(Br)C(=O)OCC (configuration not stated),49% (inactive)
3,CCCCCCCCCCCCCCCCC/C=N\NC(=O)CCCC(=O)N/N=C/CCCCCCCCCCCCCCCCC,2% (inactive)
4,CC(C(=O)NN)C(O)C(C)(C)O (configuration not stated),7% (inactive)
5,COC(=O)C1C2CC3c4[nH]c5cc(OC)c(Br)cc5c4CCN3CC2CC(OC(=O)c2cc(OC)c(OC)c(OC)c2)C1OC (configuration not stated),-30% (inactive)
6,CCCN(CCC)C(=S)N/N=C/c1cccc(C)n1,-8% (inactive)
7,Cc1cccc2c1Oc1ccccc1C2N1C(=O)/C(=C/c2cccs2)SC1=S (configuration not stated),2% (inactive)
8,COc1ccc(OC(C)=O)c2c1CCC=CC2=O,14% (inactive)
9,COC(=O)CSc1nc2[nH]c(SC)c(C(N)=O)c2c(=O)n1-c1ccccc1,-14% (inactive)
10,O=C(Nc1ccc(Cl)c(Cl)c1Cl)Oc1c(Cl)c(Cl)c(Cl)c(Cl)c1Cl,20% (inactive)
11,COc1ccc(CCCC(=O)O)c2c(OC)cccc12,5% (inactive)
12,FC(F)(F)c1ccc(Nc2ccc(C(F)(F)F)cc2)cc1,12% (inactive)
13,O=C(c1ccccc1)C(Br)CCCC(Br)C(=O)c1ccccc1 (configuration not stated),24% (inactive)
14,CC1(C)c2ccccc2Cc2cc3ccccc3nc21,-1% (inactive)
15,COc1ccc2c(c1)[n+]([O-])c(-c1ccc(Cl)c(Cl)c1)c(N)[n+]2[O-],71% (active)

# Same assay, conditions: S. cerevisiae mlh1 rad18 strain growth inhibition; at 50.0 µM (retest, dose inferred, filed as 5.0); active compounds read high
row,SMILES,growth inhibition
1,Cc1[nH]nc(-c2cccnc2)c1N=NN1CCOCC1,77% (active)
2,CC1CCC2(CC1)NC1=C(CC(C)CC1)C1=C2CC(C)CC1 (configuration not stated),89% (active)
3,CN(C)CC(CN1CCCC1)C(=O)c1ccccc1 (configuration not stated),32% (inactive)
4,COc1ccc(/C(Cl)=C(/c2ccc(O)cc2)c2ccc(OCCN(C)C)cc2)cc1,27% (inactive)
5,CCCCCC(Oc1ccc(Cl)cc1)C(=O)O (configuration not stated),89% (active)
6,N#CSC#CCCC#CSC#N,46% (inactive)
7,COc1cc2c(c(C3C(=O)N(C)c4ccc(Br)cc43)c1OC)OCO2 (configuration not stated),10% (inactive)
8,c1ccc(-c2cc(CN3CCOCC3)c(-c3ccccc3)o2)cc1,99% (active)
9,CC(=O)Nc1c([N+](=O)[O-])cc2c3c(cccc13)C=C2,94% (active)
10,CCOc1nc(N)nc(C)c1N=Nc1ccc(Br)cc1,98% (active)
11,C=CC1(NC(=O)c2ccccc2)CCC(C(C)(C)C)CC1 (configuration not stated),93% (active)
12,Cc1cccc2ccc3cc(CC(=O)O)c4cccc(C)c4c3c12,99% (active)
13,CCCCSc1nc2c([nH]1)c(=S)n(C)c(=S)n2C,86% (active)
14,COC(=O)c1ccccc1CC(Cc1ccc2c(c1)CCC2)C(=O)OC (configuration not stated),15% (inactive)
15,CCC(C)Sc1nc2c([nH]1)c(=S)n(C)c(=O)n2C (configuration not stated),24% (inactive)
16,O=S(=O)(c1ccc(NC(=S)NCc2ccncc2)cc1)N1CCCCC1,-8% (inactive)

row,SMILES,growth inhibition
1,CC12C(=O)OC(=O)C1C1c3ccccc3C2c2ccccc21 (configuration not stated),99% (active)
2,CCOC(=O)C(F)C(Br)C(=O)OCC (configuration not stated),98% (active)
3,CCCCCCCCCCCCCCCCC/C=N\NC(=O)CCCC(=O)N/N=C/CCCCCCCCCCCCCCCCC,-25% (inactive)
4,CC(C(=O)NN)C(O)C(C)(C)O (configuration not stated),4% (inactive)
5,COC(=O)C1C2CC3c4[nH]c5cc(OC)c(Br)cc5c4CCN3CC2CC(OC(=O)c2cc(OC)c(OC)c(OC)c2)C1OC (configuration not stated),97% (active)
6,CCCN(CCC)C(=S)N/N=C/c1cccc(C)n1,99% (active)
7,Cc1cccc2c1Oc1ccccc1C2N1C(=O)/C(=C/c2cccs2)SC1=S (configuration not stated),45% (inactive)
8,COc1ccc(OC(C)=O)c2c1CCC=CC2=O,95% (active)
9,COC(=O)CSc1nc2[nH]c(SC)c(C(N)=O)c2c(=O)n1-c1ccccc1,-19% (inactive)
10,O=C(Nc1ccc(Cl)c(Cl)c1Cl)Oc1c(Cl)c(Cl)c(Cl)c(Cl)c1Cl,99% (active)
11,COc1ccc(CCCC(=O)O)c2c(OC)cccc12,73% (active)
12,FC(F)(F)c1ccc(Nc2ccc(C(F)(F)F)cc2)cc1,100% (active)
13,O=C(c1ccccc1)C(Br)CCCC(Br)C(=O)c1ccccc1 (configuration not stated),60% (inactive)
14,CC1(C)c2ccccc2Cc2cc3ccccc3nc21,98% (active)
15,COc1ccc2c(c1)[n+]([O-])c(-c1ccc(Cl)c(Cl)c1)c(N)[n+]2[O-],99% (active)
